According to publication PMC13541613, “GHT-SELEX demonstrates unexpectedly high intrinsic sequence specificity and complex DNA binding of many human transcription factors”:

These sequences were tested against ZNF721 full-length (Homo sapiens, UniProt Q8TF20-2 1-923) (assay: HT-SELEX; 20 mM HEPES pH 7, 140 mM KCl, 5 mM NaCl, 1 mM K2HPO4, 2 mM MgSO4, 100 uM EGTA, ZnSO4, 0.1% Tween20; room temperature, 1 h; high values mean tight binding). Details: protein: ivt; tags: eGFP (N-terminal); dsDNA, one strand shown.
Sequence of ZNF721 full-length (Q8TF20 other isoform, or with tags, fused parts or gaps): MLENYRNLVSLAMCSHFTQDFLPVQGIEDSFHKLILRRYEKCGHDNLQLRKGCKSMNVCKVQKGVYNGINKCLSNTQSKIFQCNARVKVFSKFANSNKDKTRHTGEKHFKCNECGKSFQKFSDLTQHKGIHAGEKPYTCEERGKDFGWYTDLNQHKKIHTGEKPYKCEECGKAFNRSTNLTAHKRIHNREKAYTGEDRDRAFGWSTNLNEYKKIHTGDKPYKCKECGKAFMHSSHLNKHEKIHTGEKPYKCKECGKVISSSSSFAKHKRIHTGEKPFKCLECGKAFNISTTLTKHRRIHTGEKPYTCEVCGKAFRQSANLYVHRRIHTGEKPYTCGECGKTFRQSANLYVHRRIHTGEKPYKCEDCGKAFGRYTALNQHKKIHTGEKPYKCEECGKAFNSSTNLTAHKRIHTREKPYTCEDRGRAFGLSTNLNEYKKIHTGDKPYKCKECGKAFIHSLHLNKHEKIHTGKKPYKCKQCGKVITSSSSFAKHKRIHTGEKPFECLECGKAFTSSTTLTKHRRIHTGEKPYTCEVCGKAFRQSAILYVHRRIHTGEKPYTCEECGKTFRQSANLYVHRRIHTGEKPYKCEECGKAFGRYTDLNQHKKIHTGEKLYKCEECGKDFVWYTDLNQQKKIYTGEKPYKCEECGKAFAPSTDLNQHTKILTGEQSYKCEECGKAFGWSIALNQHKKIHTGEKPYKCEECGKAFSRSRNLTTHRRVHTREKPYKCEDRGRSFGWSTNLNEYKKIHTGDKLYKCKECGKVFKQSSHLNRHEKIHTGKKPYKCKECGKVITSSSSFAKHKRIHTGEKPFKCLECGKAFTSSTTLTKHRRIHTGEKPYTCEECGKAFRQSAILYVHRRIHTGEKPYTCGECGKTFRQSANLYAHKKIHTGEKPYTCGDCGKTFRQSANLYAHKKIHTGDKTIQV
Method in brief: (§1)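 Bead-immobilised tagged transcription factor (full-length or DNA-binding-domain fragment), made in HEK293 lysate or cell-free extract, was incubated with a randomized 40-base DNA library. Binding was for 1 h at room temperature in HEPES/KCl low-stringency buffer with Tween20. After washing and heat elution, bound DNA was PCR-amplified over successive cycles and Illumina-sequenced (~3 million 60 bp reads per sample). Binding signal is a relative k-mer count in selected reads; higher means tighter binding.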

Question: How did the binding signal turn out when CCCCCTCCTC was run?
Answer: 0.116 relative 10-mer count

Question: How did the binding signal turn out when CCCCACCCCC was run?
Answer: 0.447 relative 10-mer count

Question: CCCCCCTCAC was tested. Which binding signal did it give?
Answer: 0.103 relative 10-mer count

Question: AGGGGGGCGG was tested. Which binding signal did it give?
Answer: 0.108 relative 10-mer count

Question: Which binding signal does the source give for CCCCACCACA here?
Answer: 0.148 relative 10-mer count

Question: Which binding signal does the source give for CCCCCAGCCC here?
Answer: 0.146 relative 10-mer count

Question: CCTCCCCCGC was tested. Which binding signal did it give?
Answer: 0.131 relative 10-mer count

Question: For CCCGCCCCCC, which binding signal is on record?
Answer: 0.264 relative 10-mer count

Question: With CTGCCCACCC as the sequence, how does the binding signal read?
Answer: 0.102 relative 10-mer count

Question: With CCCCCTGCCC as the sequence, how does the binding signal read?
Answer: 0.154 relative 10-mer count

Question: Which binding signal does the source give for AGGAAAAAAG here?
Answer: 0.114 relative 10-mer count

Question: AGGGGGGAGG was tested. Which binding signal did it give?
Answer: 0.149 relative 10-mer count

Question: Which binding signal does the source give for CCCCTCCGCC here?
Answer: 0.167 relative 10-mer count

Question: How did the binding signal turn out when CACCCTCCCA was run?
Answer: 0.123 relative 10-mer count

Question: With CTCCCACCCC as the sequence, how does the binding signal read?
Answer: 0.224 relative 10-mer count

Question: CACCCTCCAC was tested. Which binding signal did it give?
Answer: 0.106 relative 10-mer count

Question: With AAAAGCAGTC as the sequence, how does the binding signal read?
Answer: 0.111 relative 10-mer count

Question: For GAAAAAAAAA, which binding signal is on record?
Answer: 0.142 relative 10-mer count

Question: With ACCCCACCCC as the sequence, how does the binding signal read?
Answer: 0.277 relative 10-mer count

Question: Which binding signal does the source give for CCCGCGCCCC here?
Answer: 0.146 relative 10-mer count

Question: How did the binding signal turn out when ACACCCCACC was run?
Answer: 0.13 relative 10-mer count

Question: How did the binding signal turn out when CCCGCCCACC was run?
Answer: 0.259 relative 10-mer count

Question: Which binding signal does the source give for CCCCCCCTCC here?
Answer: 0.208 relative 10-mer count

Question: ACCCCACACC was tested. Which binding signal did it give?
Answer: 0.14 relative 10-mer count

Question: Which binding signal does the source give for CCCGCCCCTC here?
Answer: 0.127 relative 10-mer count

Question: For AAAAAAAGCT, which binding signal is on record?
Answer: 0.472 relative 10-mer count

Question: How did the binding signal turn out when CCCTCCCCCC was run?
Answer: 0.342 relative 10-mer count

Question: CCCGCCCCAC was tested. Which binding signal did it give?
Answer: 0.207 relative 10-mer count

Question: With TAAAAAAACA as the sequence, how does the binding signal read?
Answer: 0.162 relative 10-mer count

Question: How did the binding signal turn out when GAAGCGTACC was run?
Answer: 0.104 relative 10-mer count

Question: How did the binding signal turn out when CCACCCGCCA was run?
Answer: 0.108 relative 10-mer count

Question: For CCCCCACCTC, which binding signal is on record?
Answer: 0.198 relative 10-mer count

Question: How did the binding signal turn out when CTACCCCCCC was run?
Answer: 0.105 relative 10-mer count

Question: With CGCCACCCCA as the sequence, how does the binding signal read?
Answer: 0.135 relative 10-mer count

Question: How did the binding signal turn out when GGGGTGGGGA was run?
Answer: 0.194 relative 10-mer count

Question: For CGCCCCGCCC, which binding signal is on record?
Answer: 0.139 relative 10-mer count

Question: With CAGAAAAAAG as the sequence, how does the binding signal read?
Answer: 0.147 relative 10-mer count

Question: Which binding signal does the source give for CACCACCCTC here?
Answer: 0.111 relative 10-mer count

Question: With CGCCTCCCCC as the sequence, how does the binding signal read?
Answer: 0.126 relative 10-mer count

Question: For CCCCCTCGCC, which binding signal is on record?
Answer: 0.123 relative 10-mer count

The sequences below were run against ZNF721 DBD1 (Homo sapiens, UniProt Q8TF20-2 29-461) in the same assay as above. Details: protein: ivt; tags: eGFP (N-terminal); dsDNA, one strand shown.
Sequence of ZNF721 DBD1 (Q8TF20 17-449): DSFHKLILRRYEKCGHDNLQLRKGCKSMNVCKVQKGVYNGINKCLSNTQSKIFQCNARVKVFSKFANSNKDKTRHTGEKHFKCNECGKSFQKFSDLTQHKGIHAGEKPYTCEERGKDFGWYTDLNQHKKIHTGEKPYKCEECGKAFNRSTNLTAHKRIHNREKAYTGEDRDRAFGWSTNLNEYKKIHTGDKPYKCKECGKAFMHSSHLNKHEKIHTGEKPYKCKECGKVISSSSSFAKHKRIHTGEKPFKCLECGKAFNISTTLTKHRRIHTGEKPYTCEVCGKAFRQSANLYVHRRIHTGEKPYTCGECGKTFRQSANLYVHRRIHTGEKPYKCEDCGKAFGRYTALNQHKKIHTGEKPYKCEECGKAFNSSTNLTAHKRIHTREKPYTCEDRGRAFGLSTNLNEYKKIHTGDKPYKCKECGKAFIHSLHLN
Method in brief: as §1

Question: Which binding signal does the source give for CCCCCTCCTC here?
Answer: 0.00459 relative 10-mer count

Question: With CCCCACCCCC as the sequence, how does the binding signal read?
Answer: 0.0179 relative 10-mer count

Question: CCCCCCTCAC was tested. Which binding signal did it give?
Answer: 0.00482 relative 10-mer count

Question: AGGGGGGCGG was tested. Which binding signal did it give?
Answer: 0.00417 relative 10-mer count

Question: For CCCCACCACA, which binding signal is on record?
Answer: 0.00505 relative 10-mer count

Question: For CCCCCAGCCC, which binding signal is on record?
Answer: 0.00587 relative 10-mer count

Question: With CCTCCCCCGC as the sequence, how does the binding signal read?
Answer: 0.00647 relative 10-mer count

Question: Which binding signal does the source give for CCCGCCCCCC here?
Answer: 0.00982 relative 10-mer count

Question: For CTGCCCACCC, which binding signal is on record?
Answer: 0.00394 relative 10-mer count

Question: CCCCCTGCCC was tested. Which binding signal did it give?
Answer: 0.00628 relative 10-mer count

Question: AGGAAAAAAG was tested. Which binding signal did it give?
Answer: 0.0333 relative 10-mer count

Question: AGGGGGGAGG was tested. Which binding signal did it give?
Answer: 0.00789 relative 10-mer count

Question: Which binding signal does the source give for CCCCTCCGCC here?
Answer: 0.00766 relative 10-mer count

Question: How did the binding signal turn out when CACCCTCCCA was run?
Answer: 0.00555 relative 10-mer count

Question: With CTCCCACCCC as the sequence, how does the binding signal read?
Answer: 0.0128 relative 10-mer count

Question: Which binding signal does the source give for CACCCTCCAC here?
Answer: 0.0056 relative 10-mer count

Question: With AAAAGCAGTC as the sequence, how does the binding signal read?
Answer: 0.00225 relative 10-mer count

Question: For GAAAAAAAAA, which binding signal is on record?
Answer: 0.0136 relative 10-mer count

Question: ACCCCACCCC was tested. Which binding signal did it give?
Answer: 0.0101 relative 10-mer count

Question: How did the binding signal turn out when CCCGCGCCCC was run?
Answer: 0.00505 relative 10-mer count

Question: ACACCCCACC was tested. Which binding signal did it give?
Answer: 0.00413 relative 10-mer count

Question: For CCCGCCCACC, which binding signal is on record?
Answer: 0.0105 relative 10-mer count

Question: Which binding signal does the source give for CCCCCCCTCC here?
Answer: 0.00982 relative 10-mer count

Question: Which binding signal does the source give for ACCCCACACC here?
Answer: 0.00436 relative 10-mer count

Question: How did the binding signal turn out when CCCGCCCCTC was run?
Answer: 0.00633 relative 10-mer count

Question: How did the binding signal turn out when AAAAAAAGCT was run?
Answer: 0.169 relative 10-mer count

Question: Which binding signal does the source give for CCCTCCCCCC here?
Answer: 0.0158 relative 10-mer count

Question: Which binding signal does the source give for CCCGCCCCAC here?
Answer: 0.00784 relative 10-mer count

Question: TAAAAAAACA was tested. Which binding signal did it give?
Answer: 0.00234 relative 10-mer count

Question: Which binding signal does the source give for GAAGCGTACC here?
Answer: 0.0792 relative 10-mer count

Question: Which binding signal does the source give for CCACCCGCCA here?
Answer: 0.00445 relative 10-mer count

Question: CCCCCACCTC was tested. Which binding signal did it give?
Answer: 0.00945 relative 10-mer count

Question: For CTACCCCCCC, which binding signal is on record?
Answer: 0.00427 relative 10-mer count

Question: For CGCCACCCCA, which binding signal is on record?
Answer: 0.00358 relative 10-mer count

Question: With GGGGTGGGGA as the sequence, how does the binding signal read?
Answer: 0.0094 relative 10-mer count

Question: With CGCCCCGCCC as the sequence, how does the binding signal read?
Answer: 0.00555 relative 10-mer count

Question: For CAGAAAAAAG, which binding signal is on record?
Answer: 0.0308 relative 10-mer count

Question: Which binding signal does the source give for CACCACCCTC here?
Answer: 0.00537 relative 10-mer count

Question: CGCCTCCCCC was tested. Which binding signal did it give?
Answer: 0.0061 relative 10-mer count

Question: For CCCCCTCGCC, which binding signal is on record?
Answer: 0.0061 relative 10-mer count

These sequences were tested against ZNF721 DBD2 (Homo sapiens, UniProt Q8TF20-2 395-923) in the same assay as above. Details: protein: ivt; tags: eGFP (N-terminal); dsDNA, one strand shown.
Sequence of ZNF721 DBD2 (Q8TF20 383-911): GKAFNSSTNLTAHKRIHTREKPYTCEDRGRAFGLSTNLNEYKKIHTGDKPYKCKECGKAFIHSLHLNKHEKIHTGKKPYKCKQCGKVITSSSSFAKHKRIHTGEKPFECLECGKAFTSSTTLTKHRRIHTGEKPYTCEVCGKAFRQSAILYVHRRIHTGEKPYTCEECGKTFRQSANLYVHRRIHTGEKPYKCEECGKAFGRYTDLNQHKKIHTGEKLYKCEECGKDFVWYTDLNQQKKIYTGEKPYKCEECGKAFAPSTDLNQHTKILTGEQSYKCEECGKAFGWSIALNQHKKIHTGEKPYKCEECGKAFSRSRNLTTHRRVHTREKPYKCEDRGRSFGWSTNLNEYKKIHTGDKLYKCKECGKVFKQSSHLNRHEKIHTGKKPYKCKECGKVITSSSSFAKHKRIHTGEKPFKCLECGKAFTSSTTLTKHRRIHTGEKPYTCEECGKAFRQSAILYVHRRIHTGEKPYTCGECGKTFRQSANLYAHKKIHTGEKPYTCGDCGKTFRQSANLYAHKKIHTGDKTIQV
Method in brief: as §1

Question: CCCCCTCCTC was tested. Which binding signal did it give?
Answer: 0.00395 relative 10-mer count

Question: With CCCCACCCCC as the sequence, how does the binding signal read?
Answer: 0.00419 relative 10-mer count

Question: How did the binding signal turn out when CCCCCCTCAC was run?
Answer: 0.00443 relative 10-mer count

Question: How did the binding signal turn out when AGGGGGGCGG was run?
Answer: 0.0012 relative 10-mer count

Question: With CCCCACCACA as the sequence, how does the binding signal read?
Answer: 0.00527 relative 10-mer count

Question: Which binding signal does the source give for CCCCCAGCCC here?
Answer: 0.00252 relative 10-mer count

Question: CCTCCCCCGC was tested. Which binding signal did it give?
Answer: 0.00348 relative 10-mer count

Question: For CCCGCCCCCC, which binding signal is on record?
Answer: 0.0018 relative 10-mer count

Question: With CTGCCCACCC as the sequence, how does the binding signal read?
Answer: 0.00216 relative 10-mer count

Question: With CCCCCTGCCC as the sequence, how does the binding signal read?
Answer: 0.00192 relative 10-mer count

Question: For AGGAAAAAAG, which binding signal is on record?
Answer: 0.0182 relative 10-mer count

Question: AGGGGGGAGG was tested. Which binding signal did it give?
Answer: 0.00384 relative 10-mer count

Question: How did the binding signal turn out when CCCCTCCGCC was run?
Answer: 0.003 relative 10-mer count

Question: CACCCTCCCA was tested. Which binding signal did it give?
Answer: 0.00443 relative 10-mer count

Question: With CTCCCACCCC as the sequence, how does the binding signal read?
Answer: 0.00455 relative 10-mer count

Question: CACCCTCCAC was tested. Which binding signal did it give?
Answer: 0.00587 relative 10-mer count

Question: How did the binding signal turn out when AAAAGCAGTC was run?
Answer: 0.105 relative 10-mer count

Question: For GAAAAAAAAA, which binding signal is on record?
Answer: 0.0513 relative 10-mer count

Question: How did the binding signal turn out when ACCCCACCCC was run?
Answer: 0.00324 relative 10-mer count

Question: Which binding signal does the source give for CCCGCGCCCC here?
Answer: 0.0018 relative 10-mer count

Question: How did the binding signal turn out when ACACCCCACC was run?
Answer: 0.00204 relative 10-mer count

Question: CCCGCCCACC was tested. Which binding signal did it give?
Answer: 0.0024 relative 10-mer count

Question: CCCCCCCTCC was tested. Which binding signal did it give?
Answer: 0.00336 relative 10-mer count

Question: With ACCCCACACC as the sequence, how does the binding signal read?
Answer: 0.00276 relative 10-mer count

Question: With CCCGCCCCTC as the sequence, how does the binding signal read?
Answer: 0.00144 relative 10-mer count

Question: How did the binding signal turn out when AAAAAAAGCT was run?
Answer: 0.00923 relative 10-mer count

Question: Which binding signal does the source give for CCCTCCCCCC here?
Answer: 0.00515 relative 10-mer count

Question: Which binding signal does the source give for CCCGCCCCAC here?
Answer: 0.00252 relative 10-mer count

Question: TAAAAAAACA was tested. Which binding signal did it give?
Answer: 0.134 relative 10-mer count

Question: With GAAGCGTACC as the sequence, how does the binding signal read?
Answer: 0.0018 relative 10-mer count

Question: For CCACCCGCCA, which binding signal is on record?
Answer: 0.00491 relative 10-mer count

Question: With CCCCCACCTC as the sequence, how does the binding signal read?
Answer: 0.00551 relative 10-mer count

Question: With CTACCCCCCC as the sequence, how does the binding signal read?
Answer: 0.00312 relative 10-mer count

Question: With CGCCACCCCA as the sequence, how does the binding signal read?
Answer: 0.00192 relative 10-mer count

Question: How did the binding signal turn out when GGGGTGGGGA was run?
Answer: 0.00264 relative 10-mer count

Question: CGCCCCGCCC was tested. Which binding signal did it give?
Answer: 0.00132 relative 10-mer count

Question: How did the binding signal turn out when CAGAAAAAAG was run?
Answer: 0.0475 relative 10-mer count

Question: For CACCACCCTC, which binding signal is on record?
Answer: 0.00419 relative 10-mer count

Question: For CGCCTCCCCC, which binding signal is on record?
Answer: 0.00336 relative 10-mer count

Question: How did the binding signal turn out when CCCCCTCGCC was run?
Answer: 0.00288 relative 10-mer count
